# “And” between values parts separate entries of the source, which are not always exact repeats. Identical values can stand only once. Results filed as inconclusive are left out. A call without a number means that no potency is given here. The source made the active and inactive calls. Unless noted, calls come from the whole dose curve; as a rule, active = well fitted curve in the direction sought with a large enough effect in the repeat runs; inconclusive = weak or mixed curves; inactive = no such curve, though single readings can be large; an effect the other way counts as inactive or inconclusive.
# Assays:
# [1] = molecular target: Luciferin 4-monooxygenase (Photinus pyralis) (UniProt P08659); test: qHTS assay to identify small molecule inhibitors of firefly luciferase (AID 1224835); note: nearly all actives have a fitted effect of over 25% in size; note: potency is the fitted concentration of half-maximal effect
# Luciferin 4-monooxygenase (Photinus pyralis), sequence (P08659 whole entry, looked up): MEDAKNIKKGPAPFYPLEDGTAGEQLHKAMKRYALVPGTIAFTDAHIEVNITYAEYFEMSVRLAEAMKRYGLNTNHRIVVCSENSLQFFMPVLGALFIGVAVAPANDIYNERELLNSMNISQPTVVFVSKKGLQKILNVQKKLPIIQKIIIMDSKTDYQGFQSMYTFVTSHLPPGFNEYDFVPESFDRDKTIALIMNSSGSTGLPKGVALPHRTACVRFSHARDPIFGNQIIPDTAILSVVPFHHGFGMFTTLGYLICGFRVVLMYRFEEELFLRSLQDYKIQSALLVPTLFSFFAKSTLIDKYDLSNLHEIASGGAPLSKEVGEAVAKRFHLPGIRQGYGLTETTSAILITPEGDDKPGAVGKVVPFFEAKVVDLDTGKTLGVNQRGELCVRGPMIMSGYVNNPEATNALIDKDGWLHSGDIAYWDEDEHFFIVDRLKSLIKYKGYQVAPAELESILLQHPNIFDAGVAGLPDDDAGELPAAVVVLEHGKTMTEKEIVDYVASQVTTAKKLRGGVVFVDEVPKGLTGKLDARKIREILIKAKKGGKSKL
# Summary of the method: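 Quantitative HTS format; KM concentrations of both substrates. Purified P. pyralis FLuc activity quantified from luminescence images.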
# [2] = qHTS assay to identify small molecule agonists of the constitutive androstane receptor (CAR) signaling pathway - cell viability counter screen (AID 1224836); note: nearly all actives have a fitted effect of over 45% in size; note: potency is the fitted concentration of half-maximal effect
# Summary of the method: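 Compound titrations (15 concentrations) went onto HepG2-CYP2B6-hCAR cells 4 h after seeding, alongside PK11195 at a final 0.75 uM; a 23 h, 37 C/5% CO2 incubation preceded CellTiter-Fluor viability measurement.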
# [3] = qHTS assay to identify small molecule antagonists of the constitutive androstane receptor (CAR) signaling pathway - cell viability counter screen (AID 1224837); note: nearly all actives have a fitted effect of over 45% in size; note: potency is the fitted concentration of half-maximal effect
# Summary of the method: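 In quantitative HTS format, compounds at 15 concentrations were applied to HepG2 cells double-transfected with hCAR and CYP2B6-2.2kb under 50 nM CITCO stimulation; live-cell protease activity was read after 23 hr via CellTiter-Fluor.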
# [4] = molecular target: Nuclear receptor subfamily 1 group I member 3 (Homo sapiens) (UniProt Q14994); test: qHTS assay to identify small molecule antagonists of the constitutive androstane receptor (CAR) signaling pathway (AID 1224838); note: nearly all actives have a fitted effect of over 40% in size; note: potency is the fitted concentration of half-maximal effect
# Nuclear receptor subfamily 1 group I member 3 (Homo sapiens), sequence (Q14994 whole entry, looked up): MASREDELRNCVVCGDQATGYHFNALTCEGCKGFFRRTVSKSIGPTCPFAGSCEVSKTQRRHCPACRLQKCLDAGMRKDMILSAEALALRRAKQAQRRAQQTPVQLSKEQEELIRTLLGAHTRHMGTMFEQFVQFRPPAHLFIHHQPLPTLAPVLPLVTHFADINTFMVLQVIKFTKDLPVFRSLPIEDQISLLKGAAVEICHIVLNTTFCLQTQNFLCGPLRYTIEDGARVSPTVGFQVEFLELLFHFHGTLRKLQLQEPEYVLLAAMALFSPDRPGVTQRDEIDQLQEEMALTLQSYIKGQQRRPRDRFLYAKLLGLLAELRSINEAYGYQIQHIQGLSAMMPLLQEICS
# Summary of the method: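 CITCO-stimulated (50 nM final) HepG2 cells stably transfected with hCAR and CYP2B6-2.2kb luciferase were exposed to compounds at 15 concentrations for 24 h at 37 C/5% CO2. A luciferase reagent was added and luminescence recorded after 30 min.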
# [5] = molecular target: Nuclear receptor subfamily 1 group I member 3 (Homo sapiens) (UniProt Q14994); test: qHTS assay to identify small molecule agonists of the constitutive androstane receptor (CAR) signaling pathway (AID 1224839); note: nearly all actives have a fitted effect of over 15% in size; note: potency is the fitted concentration of half-maximal effect
# Summary of the method: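 In this screen, CAR-driven CYP2B6 promoter activity is measured by luminescence in HepG2-CYP2B6-hCAR cells after 24 h with test compounds and 0.75 uM PK11195 (final concentration).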
# [6] = qHTS assay to identify small molecule antagonists of the estrogen related receptor signaling pathway with the pleiotropic PPARgamma coactivator (PGC) from Tox21 10K library (AID 1224841; call rule not given here; note: actives are mostly falling curves and most rising ones were filed inactive; nearly all actives have a fitted effect of over 50% in size; note: potency is the fitted concentration of half-maximal effect)
# Summary of the method: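 In the PGC/ERR line, DMSO solutions of test chemicals are pin-delivered to 2,000 cells/well six hours after dispensing. Following eighteen hours' incubation, One-Glo reagent is added and luminescence recorded.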
# [7] = qHTS assay to identify small molecule antagonists of the estrogen related receptor signaling pathway with the pleiotropic PPARgamma coactivator (PGC) from Tox21 10K library - cell viability counter screen (AID 1224840; active = well fitted cell-killing curve with a large enough effect in the repeat runs, not every such curve was filed as active; note: nearly all actives have a fitted effect of over 40% in size; note: potency is the fitted concentration of half-maximal effect)
# Summary of the method: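 Viability counter screen, PGC/ERR cells: 17.5 h compound exposure at 37 C, CellTiter-Fluor fluorescence endpoint.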
# [8] = qHTS assay to identify small molecule agonists of the estrogen related receptor signaling pathway with the pleiotropic PPARgamma coactivator (PGC) from Tox21 10K library (AID 1224842); note: nearly all actives have a fitted effect of over 15% in size
# Summary of the method: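 PGC/ERR reporter cells (NTP line) were seeded 2,000 per well, rested 6 h at 37 C/5% CO2, then pin-dosed with compounds in DMSO for 18 h at 37 C; luciferase read by One-Glo luminescence after 30 min at room temperature.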
# [9] = molecular target: Thyrotropin receptor (Homo sapiens) (UniProt P16473); test: qHTS assay to identify small molecule agonists of the thyroid stimulating hormone receptor (TSHR) signaling pathway (AID 1224843; calls by dose curve; note: nearly all actives have a fitted effect of over 45% in size; note: potency is the fitted concentration of half-maximal effect)
# Thyrotropin receptor (Homo sapiens), sequence (P16473 whole entry, looked up): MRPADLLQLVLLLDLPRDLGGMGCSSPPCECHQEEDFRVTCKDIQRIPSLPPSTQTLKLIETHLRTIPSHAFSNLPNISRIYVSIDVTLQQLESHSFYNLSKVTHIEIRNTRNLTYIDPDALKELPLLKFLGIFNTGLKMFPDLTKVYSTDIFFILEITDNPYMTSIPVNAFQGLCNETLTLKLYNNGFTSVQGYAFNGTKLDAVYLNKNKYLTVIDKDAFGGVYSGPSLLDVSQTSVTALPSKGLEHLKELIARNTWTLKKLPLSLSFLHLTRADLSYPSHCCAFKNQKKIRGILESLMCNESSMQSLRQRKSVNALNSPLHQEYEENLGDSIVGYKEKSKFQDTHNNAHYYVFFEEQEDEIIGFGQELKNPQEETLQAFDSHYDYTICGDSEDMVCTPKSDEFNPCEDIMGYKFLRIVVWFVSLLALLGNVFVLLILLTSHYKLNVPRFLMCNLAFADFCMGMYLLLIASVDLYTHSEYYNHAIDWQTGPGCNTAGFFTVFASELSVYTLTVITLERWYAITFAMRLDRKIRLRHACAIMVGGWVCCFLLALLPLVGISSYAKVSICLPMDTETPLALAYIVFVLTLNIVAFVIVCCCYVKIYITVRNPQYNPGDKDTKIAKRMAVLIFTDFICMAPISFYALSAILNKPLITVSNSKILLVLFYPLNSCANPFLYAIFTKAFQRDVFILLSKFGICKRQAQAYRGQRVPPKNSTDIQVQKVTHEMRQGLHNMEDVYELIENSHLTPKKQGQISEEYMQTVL
# Summary of the method: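 Compounds are titrated over 15 concentrations, in triplicate, onto TSHR-HEK293 cells seeded at 800/well. Plates sit 30 min at room temperature before cAMP-d2 and anti-cAMP cryptate are added; signal is read after a further hour.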
Compound,Potency [1],Potency [2],Potency [3],Potency [4],Potency [5],Potency [6],Potency [7],Potency [8],Potency [9]
O=S1OC[C@@H]2[C@H](CO1)[C@]1(Cl)C(Cl)=C(Cl)[C@@]2(Cl)C1(Cl)Cl (stereo partly specified),inactive,inactive,inactive,inactive,27.3 µM (active),–,–,–,–
NS(=O)(=O)C(F)(F)C(F)(F)C(F)(F)C(F)(F)C(F)(F)C(F)(F)C(F)(F)C(F)(F)F,inactive,inactive,inactive,inactive,inactive,inactive,–,–,–
CCO[C@H]1O[C@@H]2OC3(C)CC[C@H]4[C@H](C)CC[C@@H]([C@H]1C)[C@@]24OO3,inactive,inactive,inactive,inactive,4.22 µM (active),0.668 µM (active),inactive,inactive,–
CC(C)(C)C(O)C(Oc1ccc(Cl)cc1)n1cncn1 (stereo unspecified),inactive,–,inactive,inactive,–,–,inactive,–,–
Oc1ccc(Cl)c(Cl)c1Cl,–,inactive,inactive,inactive,inactive,–,–,–,inactive
CN1C[C@H](CNC(=O)OCc2ccccc2)C[C@@H]2c3cccc4c3c(cn4C)C[C@H]21,inactive,inactive,inactive,inactive,inactive,–,inactive,–,inactive
COc1nn(CSP(=S)(OC)OC)c(=O)s1,35.6 µM (active),inactive,inactive,inactive,54.5 µM (active),–,–,–,–
CS/C(C)=N/OC(=O)N(C)SN(C)C(=O)O/N=C(\C)SC,31.7 µM (active),–,–,–,inactive,–,–,inactive,–
CCCCc1c(C)nc(NCC)nc1OS(=O)(=O)N(C)C,inactive,inactive,–,inactive,21.7 µM (active),48.6 µM (active),–,inactive,inactive
Clc1ccc(C(OCCN2CCCCC2)c2ccccc2)cc1 (stereo unspecified),inactive,inactive,inactive,inactive,inactive,inactive,inactive,inactive,inactive
CC1CC(CC2CCC(N)C(C)C2)CCC1N (stereo unspecified),inactive,inactive,inactive,–,inactive,–,–,–,inactive
Clc1ccc(C2(Cn3cncn3)CC(Br)CO2)c(Cl)c1 (stereo unspecified),inactive,–,–,inactive,60.8 µM (active),24.2 µM (active),–,inactive,inactive
O=C1CN=C(c2ccccc2)c2cc(Cl)ccc2N1CC1CC1,inactive,inactive,inactive,inactive,–,–,inactive,inactive,–
N#Cc1cc(I)c(O)c(I)c1,–,–,–,61.1 µM (active),inactive,30.6 µM (active),–,inactive,inactive
O=C(Nc1ccccc1)Nc1cnns1,–,–,–,inactive,–,inactive,inactive,inactive,inactive
O=C(O)C1(c2ccc3c(c2)OC[C@H](Cc2ccc(-c4ccccc4)cc2)[C@H]3O)CCCC1,71 µM (active),inactive,inactive,inactive,inactive,–,inactive,inactive,–
OC(c1ccc(Cl)cc1)(c1ccc(Cl)cc1)c1cccnc1,inactive,inactive,inactive,inactive,–,61.1 µM (active),–,inactive,–

Compound,Potency [1],Potency [2],Potency [3],Potency [4],Potency [5],Potency [6],Potency [7],Potency [8],Potency [9]
O=C(CBr)c1ccccc1,inactive,inactive,inactive,inactive,–,–,inactive,–,–
COP(=O)(OC)O/C(=C/Cl)c1cc(Cl)c(Cl)cc1Cl,inactive,inactive,inactive,–,–,8.13 µM (active),–,inactive,–
CC[C@H]1C[C@H]2[C@@H]3CCC4=CC(=O)CC[C@@H]4[C@H]3CC[C@]2(C)[C@H]1O,–,inactive,inactive,inactive,inactive,–,inactive,inactive,inactive
O=C1NCN(c2ccccc2)C12CCN(CCCOc1ccc(F)cc1)CC2,inactive,6.68 µM (active),3.35 µM (active),9.44 µM (active),inactive,inactive,inactive,inactive,–
C=CC[C@]1(O)CC[C@H]2[C@@H]3CCC4=CC(=O)CCC4=C3C=C[C@@]21C,inactive,–,–,–,–,–,inactive,inactive,–
CC(c1ccc(O)cc1)(c1ccc(O)cc1)c1ccc(O)cc1,inactive,inactive,inactive,9.69 µM (active),inactive,–,–,inactive,–
COC(=O)C(C)N(C(=O)Cc1ccccc1)c1c(C)cccc1C (stereo unspecified),inactive,inactive,inactive,inactive,9.69 µM (active),–,inactive,–,27.3 µM (active)
CO/C=C(/C(=O)OC)c1ccccc1COc1cccc(C(F)(F)F)n1,inactive,–,–,inactive,3.85 µM (active),–,inactive,inactive,–
Nc1ccc([N+](=O)[O-])cc1[N+](=O)[O-],inactive,–,–,inactive,inactive,–,–,–,–
c1cc2ccc3cccc4ccc(c1)c2c34,inactive,inactive,inactive,inactive,36 µM (active),inactive,inactive,–,7.19 µM (active)
C(=NC1CCCCC1)=NC1CCCCC1,inactive,–,–,10.9 µM (active) and 21.7 µM (active),inactive,13.7 µM (active),38.8 µM (active),inactive,–
N#CCC#N,inactive,48.6 µM (active),–,61.1 µM (active),inactive,–,–,–,inactive
O=C1C(=O)c2cccc3cccc1c23,inactive,inactive,inactive,inactive,61.1 µM (active),–,inactive,–,inactive
CC(=O)c1cc2c(cc1C)C(C)(C)C(C)CC2(C)C (stereo unspecified),inactive,inactive,inactive,inactive,24.3 µM (active),–,–,–,inactive
II,28.3 µM (active),inactive,inactive,inactive,inactive,–,inactive,–,–
CCCN(CCC)c1c([N+](=O)[O-])cc(S(C)(=O)=O)cc1[N+](=O)[O-],inactive,inactive,inactive,–,–,–,inactive,inactive,–
